An excerpt weighted towards active compounds, which were near 8.1% of everything screened.
Epigenetic derep: Quantitative High-Throughput Screen for Regulators of Epigenetic Control; murine LDR cells, GFP reporter derepression, 30 h; Potency, µM (highest dose often 53.9 µM), for inactives: at the highest dose GFP activation, most hits filed as activators; hit rate 0.2% among 280,000; AID 1865, 2009; note: % of control where 0% means no effect; nearly all actives have a fitted effect of over 60% in size
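Readout is the number of GFP-expressing murine LDR cells, counted by cytometry following washing. Cells were treated with compound for 30 h at 37 C; the stably integrated CMV-GFP locus is normally silent.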
Sfp PPTase inh: qHTS Assay for Inhibitors of Bacillus subtilis Sfp phosphopantetheinyl transferase (PPTase); Potency, µM, for inactives: largest response in the series, negative = inhibition, most hits filed as inhibitors; hit rate 3.5% among 310,000; Biochemical Sfp PPTase activity, qHTS; 4'-phosphopantetheinyl transferase ffp (Bacillus subtilis), Q9F4F7;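 note: the enzyme is Sfp with the accession as filed and its product quenches rhodamine fluorescence; 0% = enzyme reaction without inhibitor and -100% = no enzyme wells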
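Buffer: 50 mM Hepes-Na pH 7.6, 10 mM MgCl2, 0.01% Nonidet P-40, 0.01% BSA. Enzyme 15 nM, pre-exposed to compound 15 min; substrates then added and fluorescence change tracked over 30 min.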
RORgamma inh: qHTS for inhibitors of ROR gamma transcriptional activity. Nuclear receptor ROR-gamma (Mus musculus), P51450. Drosophila S2 Gal4-RORgamma UAS-luciferase reporter, 20 h. Potency, µM (series often up to 53.6 µM), without a hit: top-dose activity change, negative = inhibition, usual class: inhibitors. hit rate 5.4% among 310,000. AID 2551, 2010; note: % is set by controls: 0 for no effect and ±100 for the full control effect; nearly all actives have a fitted effect of over 60% in size
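In this cell-based reporter format, copper sulfate (700 uM final) drives Gal4–ROR gamma fusion expression from a metallothionein promoter in Drosophila Schneider cells; compounds preincubated 1 hr, reporter read after 20 hr at ambient temperature.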
Gal4-VP16 FLuc: VP16 counterscreen qHTS for inhibitors of ROR gamma transcriptional activity; Drosophila S2 Gal4-VP16 UAS-luciferase, luminescence, 20 h; Potency, µM (highest dose often 53.6 µM), without a hit: top-dose activity, negative = inhibition, hits mostly inhibitors; hit rate 3.5% among 310,000;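 note: Gal4-VP16 expression switched on by copper sulfate through the metallothionein promoter; % is set by controls: 0 for no effect and ±100 for the full control effect; nearly all actives have a fitted effect of over 50% in size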
PINK1 modulator: A Quantitative High throughput Screen to Identify Chemical Modulators of PINK1 Expression. PINK1 immunofluorescence, high-content cytometry, 24 h. Potency, µM (top dose mostly 76.6 µM), for inactives: at the top dose activation (PINK1 increase), most hits filed as activators. hit rate 0.2% among 410,000. AID 624263, 2012; active = well fitted activation curve with a large enough effect; inconclusive = small, poorly fitted or top-dose-only effect; cell line not stated here; note: % of control where 0% means no effect; nearly all actives have a fitted effect of over 65% in size
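PINK1 protein level read as immunofluorescence by microplate cytometer in a fixed, stained stable cell line after 24 h exposure to five compound concentrations, with CCCP as control.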
ClpP mod: qHTS Assay for Activators of ClpP | purified B. subtilis ClpP, FRET peptide cleavage, 20 min | Potency, µM (doses to about 57.5 µM), for inactives: top-dose activity change, negative = active | AID 651965, 2013 | hit rate 1.9% among 340,000 | ATP-dependent Clp protease proteolytic subunit (Bacillus subtilis (strain 168)), P80244; active = well fitted falling curve with a large enough effect; inconclusive = small, poorly fitted or top-dose-only effect; inactive = no such curve, though single readings can be large or run the other way; note: the source files actives as falling curves though it sought activators and does not explain the sign; nearly all actives have a fitted effect of over 65% in size
Target sequence (P80244 whole entry, looked up): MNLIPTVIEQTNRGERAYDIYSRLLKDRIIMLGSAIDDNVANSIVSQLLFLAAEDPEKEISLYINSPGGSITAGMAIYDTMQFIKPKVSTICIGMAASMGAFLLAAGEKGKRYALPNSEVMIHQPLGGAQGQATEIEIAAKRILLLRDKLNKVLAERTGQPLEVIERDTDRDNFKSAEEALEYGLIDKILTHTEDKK
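ClpP 10 microg/mL final, pH 8 Tris/KCl buffer with BSA, glycerol, Tween-20; compound pinned in; FRET-FV substrate; RT 20 min; Ex320/Em430; ΔFRET vs ADEP 5.8 microM, DMSO, no enzyme.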
Active calls of the source: *; [ ] = remark or other dose. Unless noted, calls come from the whole dose curve; as a rule, active = well fitted curve in the direction sought with a large enough effect; inconclusive = small, poorly fitted or top-dose-only effect, or another doubt; inactive = no such curve, though single readings can be large; an effect the other way counts as inactive or inconclusive. Potency is the fitted concentration of half-maximal effect.

How did CCCC[C@@H]1CNC(=O)C(=O)N1CC1CCCCC1 do in these assays?
PINK1 modulator: -1%; ClpP mod: -2%

What do the screens show for `O=C(Cc1nc2ccccc2s1)c1ccc(O)cc1O`?
Epigenetic derep: 2%; Sfp PPTase inh: 50µM*; RORgamma inh: -31%[0.365 µM]

Results for Cc1ccc(-c2nc(SCC(=O)NCC3CCCO3)c(-c3ccc(C)cc3)[nH]2)cc1 (stereo not drawn) ?
Epigenetic derep: inconclusive; Sfp PPTase inh: -16%; RORgamma inh: 15%; Gal4-VP16 FLuc: 1%; PINK1 modulator: -1%; ClpP mod: 25µM*

What do the screens show for `O=C1CCC=C1C(O)c1ccccc1` (stereo not drawn)?
Epigenetic derep: -1%; Sfp PPTase inh: -8%; RORgamma inh: -1%; Gal4-VP16 FLuc: -9%

How did CCOc1ccc(OCc2ccc(C(=O)N3CCCC3)o2)cc1 do in these assays?
Epigenetic derep: 2%; Sfp PPTase inh: -19%; RORgamma inh: 2.5µM*; Gal4-VP16 FLuc: -30%; PINK1 modulator: 2%[38.3 µM]; ClpP mod: -2%

Results for CC(=O)OCCNc1cc(SCc2ccco2)c2nonc2c1[N+](=O)[O-] ?
Epigenetic derep: inconclusive; Sfp PPTase inh: 45µM*; RORgamma inh: 11µM*; Gal4-VP16 FLuc: inconclusive; PINK1 modulator: 2%; ClpP mod: -2%

What do the screens show for `Cc1nn(CC(=O)N2CCOCC2)c(=O)c2ccccc12`?
Epigenetic derep: -9%; Sfp PPTase inh: 16%; RORgamma inh: 10%; Gal4-VP16 FLuc: -8%; PINK1 modulator: -1%; ClpP mod: -3%

Results for Nc1[nH]c(N=NC(=O)c2ccc(F)cc2)c2ccccc12 ?
Epigenetic derep: -3%; Sfp PPTase inh: -16%; RORgamma inh: 3.5µM*; Gal4-VP16 FLuc: 14µM*; PINK1 modulator: 3%; ClpP mod: -5%

Results for Nc1cccnc1Sc1ccc([N+](=O)[O-])cn1 ?
Epigenetic derep: -1%; Sfp PPTase inh: inconclusive; RORgamma inh: 4µM*; Gal4-VP16 FLuc: inconclusive; PINK1 modulator: 4%

How did CCOc1ccc(CCNC(=O)CCCc2nnc3n(CC)c(=O)c4sccc4n23)cc1OCC do in these assays?
Epigenetic derep: 0%; PINK1 modulator: 1%; ClpP mod: -11%

Results for COc1ccc(N(C(=O)c2ccco2)C(C(=O)NC2CCCC2)c2cccs2)cc1OC (stereo not drawn) ?
Epigenetic derep: -1%; Sfp PPTase inh: 40µM*; RORgamma inh: -8%; Gal4-VP16 FLuc: 19%; PINK1 modulator: 0%; ClpP mod: -1%

Results for CCCCCN=c1ccn(Cc2ccccc2)c2ccccc12 ?
Epigenetic derep: 6%; Sfp PPTase inh: -4%; RORgamma inh: 16µM*; Gal4-VP16 FLuc: -5%

What do the screens show for `O=C(O)c1ccc(-c2nc(-c3ccccc3)c(-c3cccs3)[nH]2)cc1`?
Epigenetic derep: -3%; Sfp PPTase inh: -8%; RORgamma inh: 21%; Gal4-VP16 FLuc: 4%; PINK1 modulator: -1%

How did CC1CCN(CCCC(=O)c2ccc(F)cc2)CC1 do in these assays?
Sfp PPTase inh: 4%; RORgamma inh: 25%; Gal4-VP16 FLuc: 1%

How did O=C(CCCC(=O)NN=Cc1ccccc1Cl)NN=Cc1ccccc1Cl do in these assays?
PINK1 modulator: 4%; ClpP mod: 2%

How did COC(=O)c1cc(OC)c(OC)cc1NC(=O)Nc1ccc(OC)cc1 do in these assays?
Epigenetic derep: 2%; Sfp PPTase inh: 13%; RORgamma inh: 5%; Gal4-VP16 FLuc: 1%; PINK1 modulator: 1%; ClpP mod: 25µM*
